Measured values published in PubChem BioAssay.
A number with no mark means an inactive call. How the calls were made is not given here.

Molecular target: Pantothenate synthetase (Mycobacterium tuberculosis (strain ATCC 25618 / H37Rv)) (UniProt P9WIL5)
Assay: Recombinant Mtb pantothenate synthetase (PanC) inhibitors, coupled enzyme, confirmatory (AID 375);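 further: 0% = full reaction with vehicle and 100% = no enzyme background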
Conditions: coupled enzyme assay; at 10 µM, active compounds read high

Sequence of Pantothenate synthetase (Mycobacterium tuberculosis (strain ATCC 25618 / H37Rv)) (P9WIL5 whole entry, looked up): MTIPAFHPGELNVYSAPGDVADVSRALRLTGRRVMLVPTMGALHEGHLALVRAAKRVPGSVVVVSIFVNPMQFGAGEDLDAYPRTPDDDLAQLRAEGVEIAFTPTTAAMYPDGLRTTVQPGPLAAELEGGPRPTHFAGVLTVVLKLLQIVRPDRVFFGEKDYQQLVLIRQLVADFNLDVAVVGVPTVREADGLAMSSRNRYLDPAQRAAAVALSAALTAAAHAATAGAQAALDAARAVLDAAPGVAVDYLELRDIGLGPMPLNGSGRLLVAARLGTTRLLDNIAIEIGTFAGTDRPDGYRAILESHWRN

| SMILES | inhibition [%] |
| --- | --- |
| O=C(COC(=O)CCC1CCCC1)Nc1ccc(Cl)cn1 | 2 |
| CCC(C(=O)NC1CCCC1)N(Cc1ccco1)C(=O)Cn1nnc(-c2ccc(C)cc2)n1 (stereo not drawn) | 5 |
| CCCc1cc(=O)[nH]c(Nc2ccc(OC)c(Cl)c2)n1 | 3 |
| Cc1cc(C)c2c(C)nn(C3CCCCC3)c2n1 | 0 |
| Cc1ccc(SCCNS(=O)(=O)c2ccc(F)cc2)cc1 | 1 |
| CCCSc1nc(N)c(C#N)c(-c2ccc(C)cc2)c1C#N | 2 |
| CS(=O)(=O)NCC(c1cccnc1)N1CCN(c2ccc(F)cc2)CC1 (stereo not drawn) | 1 |
| O=C(Nc1ccc(N2CCOCC2)cc1)Nc1ccc2nc(-c3ccco3)c(-c3ccco3)nc2c1 | 4 |
| CC(CN1c2ccccc2Sc2ccccc21)N(C)C (stereo not drawn) | 0 |
| Cc1nnc(SCC(=O)Nc2c(Cl)cccc2Cl)[nH]c1=O | 0 |
| CC(C)(C)c1cc(CCC(=O)N2CCNCC2)c(C(C)(C)C)cc1O | 0 |
| CCOc1ccccc1N(CC(=O)N1CCCCCC1)S(C)(=O)=O | 0 |
| COC(=O)c1ccccc1NC(=O)CSc1nnnn1C1CCCCC1 | 6 |
| CNC(=O)CN(C#N)c1nc(N(C)C)nc(N(C)C)n1 | 0 |
| C=CCn1c(SCC(=O)Nc2ccccc2OC)nnc1-c1ccccn1 | 3 |
| CSc1nc(NC(C)(C)C)nc(Oc2ccc(=O)[nH]n2)n1 | 0 |
| CC(=O)Nc1ccc(-c2cc3ccccc3o2)cc1 | 8 |
| CCOc1cc2[nH]c(=O)n(CCCCC(=O)NCc3ccco3)c(=O)c2cc1OCC | 6 |
| O=C(COC(=O)c1ccccc1Oc1ccccc1)NC1CCS(=O)(=O)C1 (stereo not drawn) | 0 |
| O=C(O)c1cc(-c2ccccc2)nc2ccccc12 | 3 |
| O=C1N2c3ccccc3CCc3cccc(c32)C1(O)C(F)(F)F (stereo not drawn) | 0 |
| Cc1ccc(OCC(=O)N2CCN(C(=O)CCC3CCCC3)CC2)cc1 | 0 |
| Cc1ccc2c(c1)NC(=O)C(CC(=O)NCCN(CC(C)C)CC(C)C)O2 (stereo not drawn) | 2 |
